hNpr1 antagonist: blocks ANP-stimulated signaling of human Npr1 receptor. P16066. HEK293 hNpr1 GloSensor cGMP, ANP-stimulated luminescence. Potency, µM (titrated, usually from 46.3 µM), for the others: at the highest dose activity change, negative = inhibition, most hits filed as inhibitors. actives 1.6% (n = 76,000). AID 1347048; calls by dose curve; also: nearly all actives have a fitted effect of over 60% in size
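Compound pre-incubated 30 min at room temperature on GloSensor-loaded HEK293 cells stably carrying hNpr1 and the pGS-40F cGMP biosensor. Stimulation uses hNppA at 0.1 nM final; luminescence is taken at baseline and 20 min post-agonist.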
3T3 cytotox: kills NIH 3T3 cells; NIH 3T3 viability, CellTiter-Glo ATP luminescence, 48-72 h; Potency, µM (highest dose often 96.7 µM), for inactives: at the top dose activity change, negative = cytotoxicity, usual class: inhibitors; actives 4.3% (n = 94,000); also: nearly all actives have a fitted effect of over 55% in size
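ATP-dependent luminescence (CellTiter-Glo) served as the viability signal for NIH 3T3 cells treated with compound for 48 or 72 hr at 37 °C.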
Luciferase inh: blocks purified firefly luciferase enzyme activity; P08659; purified P. pyralis luciferase, luminescence, biochemical; Potency, µM (series often up to 115 µM), usual class: inhibitors; actives 2.5% (n = 76,000); AID 1347043; also: nearly all actives have a fitted effect of over 65% in size
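Purified 10nM P. pyralis luciferase with 10uM D-luciferin and 10uM ATP in 50mM Tris acetate pH 7.5, 10mM Mg acetate, 0.01% Tween-20, 0.05% BSA. qHTS titration; luminescence read by CCD imager.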
HEK cytotox: HEK 293 cell cytotoxicity; HEK 293 viability, ATP luminescence (CellTiter-Glo), 48-72 h; Potency, µM (doses to about 115 µM), without a hit: at the highest dose activity change, negative = cytotoxicity, usual class: inhibitors; actives 6.6% (n = 94,000); AID 1345083; also: nearly all actives have a fitted effect of over 60% in size
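ATP-coupled CellTiter-Glo luminescence served as viability read-out, recorded 10 min after reagent addition at room temperature. HEK 293 cells, 250 cells/well, had been incubated with pintool-transferred compound for 48 or 72 hr at 37 degree Celsius.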
Starred values were filed as active, the others as inactive; [ ] = remark or other dose. Compounds with a hit are over-represented: about 11% of the library has one in this group of screens. Unless noted, calls follow the shape of the dose curve; as a rule, active = well fitted curve in the direction sought with a large enough effect; inconclusive = small, poorly fitted or top-dose-only effect, or another doubt; inactive = no such curve, though single readings can be large; an effect the other way counts as inactive or inconclusive. % is scaled to controls: 0 for no effect and ±100 for the full control effect; potency is read from the fitted curve at half-maximal effect.

Screening COc1ccccc1-c1cc(C(=O)Nc2cccc(C(F)(F)F)c2)c2cnn(C)c2n1 returned 3T3 cytotox inconclusive and HEK cytotox 14µM*.
Screening C#CCNC(=O)[C@@H]1Cc2cn(Cc3cc(C)on3)c3cccc(c23)[C@H](CC(C)C)N1 returned hNpr1 antagonist 8%[70.6 µM], 3T3 cytotox inconclusive, Luciferase inh inactive and HEK cytotox inconclusive.
For O=C(NCc1ccccn1)C1CN(S(=O)(=O)c2cccnc2)CC12CCCCC2 (centres undefined) the results were hNpr1 antagonist 0%, 3T3 cytotox inconclusive, Luciferase inh inactive and HEK cytotox -5%.
O=C(NCC1Cn2cccc2CN1Cc1ccccc1)c1n[nH]c2ccccc12 (centres undefined) was read as hNpr1 antagonist -27%, 3T3 cytotox inconclusive, Luciferase inh 14µM* and HEK cytotox inconclusive.
N#Cc1ccc(CN2CCC3(CC2)CNc2ccccc2[S+](=O)([O-])N3)cc1 was read as hNpr1 antagonist -25%, 3T3 cytotox -29%, Luciferase inh inactive and HEK cytotox inconclusive.
`O=C(NC(c1ccccc1)c1ccccc1)c1cnc2c(c1)N(Cc1ccccc1)CCC2` gave hNpr1 antagonist 3%[70.6 µM], 3T3 cytotox inconclusive, Luciferase inh inactive and HEK cytotox inconclusive.
For Cn1c2c(c3cc(F)ccc31)CN(C(=O)Nc1ccc(F)c(Cl)c1)CC2 the results were hNpr1 antagonist inconclusive, 3T3 cytotox 13µM*, Luciferase inh inconclusive and HEK cytotox 32µM*.
Screening COc1ccc(-c2cc3c(ccn3C)c(C(=O)NCCc3cnc[nH]3)n2)cn1 returned hNpr1 antagonist 3%[70.6 µM], 3T3 cytotox 25µM*, Luciferase inh inactive and HEK cytotox inconclusive.
Screening CC(=O)c1ccc(NC(=O)Cn2c(-c3ccc(Cl)cc3)nc(C)cc2=O)cc1 returned hNpr1 antagonist -17%, 3T3 cytotox inconclusive, Luciferase inh inactive and HEK cytotox 45µM*.
O=[S+]([O-])(c1cccs1)N1CCC2(CC1)CC(Cc1ccccc1)=NO2 was read as hNpr1 antagonist -30%, 3T3 cytotox inconclusive, Luciferase inh inactive and HEK cytotox 45µM*.
For O=C(NC1CCCC1)C1CCN(C(=O)c2ccc(-c3cncnc3)cc2)CC1 the results were 3T3 cytotox -29% and HEK cytotox -4%.
CN(C)c1ccc(CN2CC(N3CCc4ccccc43)C2)cc1 was read as hNpr1 antagonist -6%[70.6 µM], 3T3 cytotox 89µM*, Luciferase inh inactive and HEK cytotox 89µM*.
Screening COc1ccc2c(c1)C(C(=O)N1CCN(c3ccc(C(=O)O)cc3)CC1)=CC(C)(C)CO2 returned 3T3 cytotox inconclusive and HEK cytotox -16%.
For Cc1ccc(CN2CCc3nc(C(=O)Nc4nc(C)cs4)oc3CC2)cc1 the results were hNpr1 antagonist -21%[70.6 µM], 3T3 cytotox inconclusive, Luciferase inh inactive and HEK cytotox 71µM*.
`COc1ccc(-c2nc(C)nc3c2CN([S+](=O)([O-])c2cccs2)CC3)cc1` gave 3T3 cytotox 28µM* and HEK cytotox inactive.
`Cc1ccc(NC(=O)Cn2ccn3nc4c(c3c2=O)CCCCC4)c(C)c1` gave hNpr1 antagonist -2%, 3T3 cytotox -26%, Luciferase inh inconclusive and HEK cytotox -15%.
For COc1ccccc1Nc1ccnc(N2CCCC(C(=O)NCCc3ccccc3)C2)n1 (centres undefined) the results were 3T3 cytotox 16µM* and HEK cytotox inconclusive.
`COc1ccc2ccc(OCc3nc(C(=O)NC(C)c4n[nH]c(C)n4)co3)cc2c1` (centres undefined) gave hNpr1 antagonist 11µM*, 3T3 cytotox -28%, Luciferase inh inconclusive and HEK cytotox 45µM*.
CCN1C[C@H]2COc3cc(OC)ccc3[C@H]2N(C(=O)C2CCC2)CCC1=O was read as 3T3 cytotox inconclusive and HEK cytotox -6%.
O=[S+]([O-])(Nc1cccnc1)c1ccc2c(c1)OCCN(Cc1cncc(F)c1)C2 was read as hNpr1 antagonist 6%[70.6 µM], 3T3 cytotox 45µM*, Luciferase inh inactive and HEK cytotox -9%[172 µM].
For C[C@H](C(=O)N1CCCC1)[C@@H]1CC[C@@]2(C)Cc3sc(-c4ccsc4)nc3[C@@H](C)[C@@H]2[C@H]1O the results were hNpr1 antagonist -19%, 3T3 cytotox -26%, Luciferase inh 11µM* and HEK cytotox inconclusive.
`COc1cccc([S+](=O)([O-])N2CCC3(CC(C)=NO3)C2)c1` (centres undefined) gave hNpr1 antagonist 0%[70.6 µM], 3T3 cytotox -7%[138 µM], Luciferase inh inactive and HEK cytotox inactive.
For CCC(=O)N1CCN(c2nc3c(s2)CC(C(=O)N2CCN(CC)CC2)CC3)CC1 (centres undefined) the results were hNpr1 antagonist -2%, 3T3 cytotox -20%, Luciferase inh inactive and HEK cytotox -2%.
For Cc1nn(-c2ccc(F)cc2)c(Oc2ccc(F)cc2F)c1CCC(=O)N1CCCC1 the results were hNpr1 antagonist -2%, 3T3 cytotox inconclusive, Luciferase inh inactive and HEK cytotox inconclusive.
Screening COc1ccc(CCNC(=O)c2nc3cccnc3n(C3CC3)c2=O)cc1 returned 3T3 cytotox -19% and HEK cytotox -20%.
Screening COc1ccccc1NC(=O)Cn1c(-c2ccccc2)nc(C)c(CCO)c1=O returned hNpr1 antagonist -12%, 3T3 cytotox inconclusive, Luciferase inh inactive and HEK cytotox 35µM*.
Screening Cc1cc(Cn2cc3c4c(cccc42)[C@H](CC(C)C)N[C@H](C(=O)NC2CCCC2)C3)no1 returned hNpr1 antagonist -1%[70.6 µM], 3T3 cytotox 32µM*, Luciferase inh inactive and HEK cytotox 40µM*.
Screening O=C(NCc1ccccc1)c1ccc(-c2cccc3c2CCNC3)o1 returned hNpr1 antagonist 1%, 3T3 cytotox inconclusive, Luciferase inh inconclusive and HEK cytotox inconclusive.
For O=C(NC1CCCCC1)C1CN(C(=O)c2ccc(C(F)(F)F)cc2)CC12CCOCC2 (centres undefined) the results were hNpr1 antagonist -3%, 3T3 cytotox -17%, Luciferase inh inactive and HEK cytotox -20%.
For CCOCC(=O)N1CCC(N2C(=O)C3(CCCCC3)C2c2ccncc2)CC1 (centres undefined) the results were hNpr1 antagonist 6%, 3T3 cytotox -16%, Luciferase inh inactive and HEK cytotox -4%.
Screening Cc1cc(Cl)ccc1NC(=O)N1C[C@H](c2nc(-c3cccnc3)no2)[C@@H](C)C1 returned hNpr1 antagonist -21%, 3T3 cytotox -25%, Luciferase inh inactive and HEK cytotox 45µM*.
